Drawing on the supplement of paper PMC7393113, this text covers mitochondrial superoxide for 37 compounds.

± gives the standard deviation of the averaged measurements.

The subject of the assay is iBMDM (immortalised mouse bone-marrow-derived macrophages), LPS-stimulated. Kind of assay: mitochondrial superoxide (MitoSOX fluorescence) fold increase over unstimulated control; higher = more LPS-induced mitochondrial ROS (less inhibition). Conditions: inhibitor concentration: 500 nM; LPS: 100 ng/ml; time after LPS: 4 h. An outline of the steps:
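Cells were immortalised mouse bone-marrow-derived macrophages, plated in triplicate and switched to phenol-red-free 1% FCS/DMEM for 20 h. Kinase inhibitors (500 nM, 30 min) preceded MitoSox loading (1 μM, 10 min) and LPS addition (100 ng/ml), with 510/580 nm fluorescence read every 60 min for 4 h. Mitochondrial superoxide is reported as averaged fold induction over untreated macrophages.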
Compound `CNC(=O)c1cc(COc2nnc(Nc3ccc(Cl)cc3)c3ccoc23)ccn1` [Telatinib] displayed a mitochondrial superoxide of 1.38 ± 0.11. Compound `Nc1cc(C(F)(F)F)c(-c2cc(N3CCOCC3)nc(N3CCOCC3)n2)cn1` [BKM120 (NVP-BKM120, Buparlisib)] showed a mitochondrial superoxide of 1.53 ± 0.05.

`CNC(=O)c1nn(C)c2c1C(C)(C)Cc1cnc(Nc3ccc(N4CCN(C)CC4)cc3)nc1-2` came in with a mitochondrial superoxide of 1.64 ± 0.064. With `Cc1cc(C)nc(NS(=O)(=O)c2ccc(NC(=S)NC(=O)COc3ccc(Br)cc3Cl)cc2)n1` the figure was 1.61 ± 0.055; with `CCCNC(=O)Nc1ccc(Oc2ncnc3cc(OC)c(OC)cc23)cc1Cl`, 1.22 ± 0.024.

The compound `CN1CCN(c2ccc3nc(-c4c(N)c5c(F)cccc5[nH]c4=O)[nH]c3c2)CC1` [Dovitinib (TKI-258, CHIR-258)] yielded a mitochondrial superoxide of 1.91 ± 0.073.

For the compound `CNC(=O)c1ccccc1Sc1ccc2c(/C=C/c3ccccn3)n[nH]c2c1` [Axitinib], the mitochondrial superoxide was 1.8 ± 0.058. Regarding `N#Cc1c(O)c2c(-c3ccc(-c4ccccc4O)cc3)csc2[nH]c1=O`, the mitochondrial superoxide was determined as 1.52 ± 0.034.

On to `CCn1c(-c2nonc2N)nc2c(C#CC(C)(C)O)ncc(OC[C@H]3CCCNC3)c21`, for which the mitochondrial superoxide is 1.49 ± 0.019. With `O=C(O)c1ccc(Nc2ncc3c(n2)-c2ccc(Cl)cc2C(c2c(F)cccc2F)=NC3)cc1` the figure was 1.46 ± 0.052; with `COc1cc(Nc2ncc(F)c(Nc3ccc4c(n3)N(COP(=O)(O)O)C(=O)C(C)(C)O4)n2)cc(OC)c1OC` [Fostamatinib (R788)], 1.71 ± 0.034. With `CS(=O)(=O)N1CCc2c(-c3cnc(N)nc3)nc(N3CCOCC3)nc21` the figure was 1.55 ± 0.025; with `O=c1cc(-c2cccc3c2Sc2ccccc2S3)oc(N2CCOCC2)c1`, 1.51 ± 0.084; with `CNC(=O)CN1CCC(Oc2cc3c(Nc4cccc(Cl)c4F)ncnc3cc2OC)CC1` [AZD8931 (Sapitinib)], 1.37 ± 0.046. Turning to `CC(C)(O)CC(=O)NCCn1ccc2ncnc(Nc3ccc(Oc4cccc(C(F)(F)F)c4)c(Cl)c3)c21`, the mitochondrial superoxide turned out to be 1.62 ± 0.14. To `CNC(=O)c1cc(Oc2ccc(NC(=O)Nc3ccc(Cl)c(C(F)(F)F)c3)c(F)c2)ccn1` [Regorafenib (BAY 73-4506)] belongs 1.71 ± 0.062. With `Cc1cnc(Nc2ccc(OCCN3CCCC3)cc2)nc1Nc1cccc(S(=O)(=O)NC(C)(C)C)c1` the figure was 1.42 ± 0.22; with `Clc1ccc(C2(c3ccc(-c4cn[nH]c4)cc3)CCNCC2)cc1`, 1.25 ± 0.042.

Regarding `Cn1c(=O)c(F)c(Nc2ccc(I)cc2F)c2c(=O)n(C[C@@H](O)CO)cnc21`, the mitochondrial superoxide was found to be 1.51 ± 0.055.

`CCN1CCN(Cc2ccc(Nc3ncc(F)c(-c4cc(F)c5nc(C)n(C(C)C)c5c4)n3)nc2)CC1` returned a mitochondrial superoxide of 1.36 ± 0.022. With `Cc1cc(O)c2c(c1)C(=O)c1cccc(O)c1C2=O` [Chrysophanic Acid] the figure was 1.48 ± 0.022. To `O=C1NCCc2[nH]c(-c3ccncc3)cc21` belongs 1.63 ± 0.06; to `O=C(NCc1cccc(O)c1)Nc1nc(-c2ccncc2)cs1`, 1.64 ± 0.017.

Regarding `O=C(NC(NC(=S)Nc1ccc(F)c([N+](=O)[O-])c1)C(Cl)(Cl)Cl)C(c1ccccc1)c1ccccc1` (configuration not stated), the mitochondrial superoxide was 1.37 ± 0.015. Regarding `COc1cc2c(Nc3ccc(NC(=O)c4ccccc4)cc3)ncnc2cc1OCCCN1CCOCC1`, the mitochondrial superoxide is 1.52 ± 0.037. To `CC(C)N(CCC(=O)c1ccc2ccccc2c1)Cc1ccccc1` belongs 1.69 ± 0.02; to `C=CC(=O)N1CCC[C@@H](n2nc(-c3ccc(Oc4ccccc4)cc3)c3c(N)ncnc32)C1`, 1.46 ± 0.043. With `Nc1nc(NCCNc2ncc(-n3ccnc3)c(-c3ccc(Cl)cc3Cl)n2)ccc1[N+](=O)[O-]` the figure was 1.31 ± 0.056; with `COc1ccc(CNC(=O)Nc2ncc([N+](=O)[O-])s2)cc1`, 1.6 ± 0.096. To `Cc1cc(Nc2cc(CN3CCOCC3)c3nc(C)c(Cc4ccc(Cl)cc4F)n3n2)n[nH]1` belongs 1.38 ± 0.035; to `COc1cc2nccc(Oc3ccc(NC(=O)C4(C(=O)Nc5ccc(F)cc5)CC4)cc3)c2cc1OC`, 1.51 ± 0.029. `NC(=O)c1ncn([C@@H]2O[C@H](CO)[C@@H](O)[C@H]2O)c1N` [Acadesine] returned a mitochondrial superoxide of 1.36 ± 0.027. To `Cc1csc(-c2nnc(Nc3ccc(Oc4ncccc4-c4ccnc(N)n4)cc3)c3ccccc23)c1` belongs 1.67 ± 0.046. To `COc1ccc(-c2ccc3ncc4c(c3c2)n(-c2ccc(N3CCNCC3)c(C(F)(F)F)c2)c(=O)n4C)cn1` belongs 1.49 ± 0.077; to `CCCCCCCCCCCCc1ccc(S(=O)(=O)Nc2nncs2)cc1`, 1.2 ± 0.038.

On to `CC[C@H](Nc1ncnc2[nH]cnc12)c1nc2cccc(F)c2c(=O)n1-c1ccccc1` [CAL-101 (Idelalisib, GS-1101)], for which the mitochondrial superoxide was found to be 1.48 ± 0.11. With `Cc1cnc(Nc2ccc(N3CCN(C)CC3)cc2)nc1Nc1cccc(S(=O)(=O)NC(C)(C)C)c1` the figure was 1.65 ± 0.027.
